Shown are actives, neighbours in structure and some others; about 2.8% of the full set was active somewhere.
HEK293 viab – cell viability loss counter-screen. HEK-293-SNCA-luc viability, GF-AFC fluorescence, 24 h. Potency, µM (doses to about 57.1 µM), without a hit: at the highest dose activity change, negative = cytotoxicity, hits mostly cytotoxic. 150,000 tested, 0.12% active. AID 1671193;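 also: potency is read from the fitted curve at half-maximal effect; 0% = DMSO-treated cells and -100% = medium-only wells without cells; nearly all actives have a fitted effect of over 30% in size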
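Cytotoxicity counterscreen: after 24 h compound treatment of genome-edited SNCA-luciferase HEK-293 cells, live-cell protease substrate GF-AFC read by fluorescence after 30 min; activity scaled between DMSO (0%) and medium-only (-100%), curves Hill-fitted.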
SNCA expr inhib – inhibitors of alpha-synuclein (SNCA) gene expression. HEK-293 SNCA-luciferase knock-in, luminescence, 24 h. Potency, µM (top dose mostly 57.2 µM), for the others: top-dose activity change, negative = inhibition, most hits filed as inhibitors. 140,000 tested, 0.17% active;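 also: potency is read from the fitted curve at half-maximal effect; plate controls were DMSO cells for no effect and cell-free wells for full effect; nearly all actives have a fitted effect of over 45% in size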
KDM5B inh – inhibitors of human KDM5B histone demethylase; KDM5B demethylase, FDH-coupled NADH fluorescence (FDH is formaldehyde dehydrogenase); AID 1347165; Potency, µM (titrated, usually from 57.7 µM), most hits filed as inhibitors; 220,000 tested, 2.6% active; also: potency is read from the fitted curve at half-maximal effect; 0% is about no effect; nearly all actives have a fitted effect of over 70% in size
Target sequence (Q9UGL1 whole entry, looked up): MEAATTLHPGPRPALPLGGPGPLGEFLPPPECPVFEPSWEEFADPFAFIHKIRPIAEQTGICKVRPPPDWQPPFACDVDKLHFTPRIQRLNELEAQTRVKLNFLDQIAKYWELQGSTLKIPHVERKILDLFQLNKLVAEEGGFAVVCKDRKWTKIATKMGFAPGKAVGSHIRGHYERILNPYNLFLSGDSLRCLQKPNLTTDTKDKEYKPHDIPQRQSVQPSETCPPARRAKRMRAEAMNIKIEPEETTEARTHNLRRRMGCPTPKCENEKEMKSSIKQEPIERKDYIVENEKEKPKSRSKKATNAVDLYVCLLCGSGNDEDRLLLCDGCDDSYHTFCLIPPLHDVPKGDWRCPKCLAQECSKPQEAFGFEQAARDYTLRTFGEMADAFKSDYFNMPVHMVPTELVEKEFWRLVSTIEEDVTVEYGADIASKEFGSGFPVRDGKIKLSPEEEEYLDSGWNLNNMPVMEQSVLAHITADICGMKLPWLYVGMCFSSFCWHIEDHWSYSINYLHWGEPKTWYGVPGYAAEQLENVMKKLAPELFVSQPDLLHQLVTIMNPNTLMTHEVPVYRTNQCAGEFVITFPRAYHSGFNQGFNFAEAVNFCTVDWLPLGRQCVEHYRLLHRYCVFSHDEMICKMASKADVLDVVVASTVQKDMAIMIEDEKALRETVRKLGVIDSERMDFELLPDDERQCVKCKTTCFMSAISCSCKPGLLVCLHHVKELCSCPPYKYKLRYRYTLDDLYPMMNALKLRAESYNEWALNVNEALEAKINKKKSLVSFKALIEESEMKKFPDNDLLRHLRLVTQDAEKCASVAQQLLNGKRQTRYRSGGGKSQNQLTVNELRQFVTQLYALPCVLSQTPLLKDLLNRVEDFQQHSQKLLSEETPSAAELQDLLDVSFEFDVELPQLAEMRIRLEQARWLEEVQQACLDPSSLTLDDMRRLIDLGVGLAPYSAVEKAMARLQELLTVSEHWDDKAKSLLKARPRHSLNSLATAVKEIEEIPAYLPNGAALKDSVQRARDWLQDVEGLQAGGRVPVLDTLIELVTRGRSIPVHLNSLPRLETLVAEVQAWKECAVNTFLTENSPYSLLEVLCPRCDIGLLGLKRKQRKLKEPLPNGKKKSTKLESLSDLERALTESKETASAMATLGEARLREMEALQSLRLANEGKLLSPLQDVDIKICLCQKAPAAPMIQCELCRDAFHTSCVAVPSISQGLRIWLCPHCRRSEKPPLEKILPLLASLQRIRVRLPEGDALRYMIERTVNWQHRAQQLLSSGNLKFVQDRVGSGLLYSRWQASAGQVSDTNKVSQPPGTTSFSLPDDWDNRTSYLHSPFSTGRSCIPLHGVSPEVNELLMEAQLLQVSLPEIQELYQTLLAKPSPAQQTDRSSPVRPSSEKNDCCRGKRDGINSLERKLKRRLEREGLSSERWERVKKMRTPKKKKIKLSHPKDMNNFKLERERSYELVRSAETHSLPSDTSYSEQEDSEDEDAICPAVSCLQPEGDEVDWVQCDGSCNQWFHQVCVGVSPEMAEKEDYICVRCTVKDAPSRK
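qHTS format, multiple compound concentrations. Buffer 50 mM HEPES pH 7.5/0.01% Tween-20; 200 nM KDM5BΔAP final; 10 min compound preincubation; substrate-mix levels 12.5 µM peptide, 25 µM α-KG, 0.25 mM NAD⁺; 30 min RT; ΔRFU.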
IP6K1 inh – IP6K1 kinase inhibition; Q92551; IP6K1 kinase, ADP-Glo luminescence, 2 h; active compounds read low; activity change, % (series mostly up to about 58 µM); 140,000 tested, 0.81% active; in the data active = activity change below about -25%; also: % is scaled to controls: 0 for no effect and ±100 for the full control effect
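ADP-Glo luminescence measures ADP made by human IP6K1 during a 2 h RT reaction with ATP/IP6 (mix at 1.3 mM/130 uM); top library doses 57.5 and 19.1 uM final.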
* hit, by the source's call; i = inactive; ? = inconclusive; / = not tested or not shown; [ ] = remark or other dose. Unless noted, calls follow the shape of the dose curve; as a rule, active = well fitted curve in the direction sought with a large enough effect; inconclusive = small, poorly fitted or top-dose-only effect, or another doubt; inactive = no such curve, though single readings can be large; an effect the other way counts as inactive or inconclusive.

SMILES	HEK293 viab	SNCA expr inhib	KDM5B inh	IP6K1 inh
Cc1ccc(-c2ccc3nnc(CNC(=O)c4ccc(F)c(F)c4)n3n2)cc1	-3.9%	-2.2%	28.2µM*	-16.0
Cc1nn(-c2ccccc2)c2c1C(C)N(C1CN(C(=O)C3CCCC3)C1)C2=O (centres undefined)	/	/	/	6.5
CCOc1ccc(CC(=O)N2CCN(c3cc(-c4cccs4)[nH]n3)CC2)cc1OCC	4.3%	-27.1%	?	-5.7
COc1ccc(-c2ccnc3nc(C4CC4)nn23)cc1	4.3%	20.5%	15.8µM*	-3.9
C#CCNC(=O)c1ccc(-c2ccc(OC)nn2)cc1	/	/	/	-7.6
C=CCNc1ccccc1C(=O)NC(C(=O)O)c1c(C)n[nH]c1C (centres undefined)	3.3%	-23.5%	28.2µM*	-4.8
COc1ccc(-c2cc3nc4c(c(=O)n3[nH]2)CN(C(=O)NCc2ccco2)CC4)cc1	0.7%	?	25.1µM*	11.3
Cn1ncc2c(C(=O)NCc3cccs3)cc(-c3ccsc3)nc21	-16.9%	-9.6%	/	-17.6
N#Cc1cccc(CN2CCC[C@H]2c2nc(-c3ccc(OC4CCCCC4)nc3)no2)c1	-3.6%[87.6 µM]	7.3%[87.6 µM]	i	-2.0
Cc1ccn2c(C(=O)N3CCCn4nc(C(O)CO)cc4C3)nnc2n1 (centres undefined)	-3.6%	8.5%	31.6µM*	23.9
CN(C)CCCC(=O)N1Cc2ccccc2CC2(CCCCN2Cc2ccccc2)C1 (centres undefined)	-25.5%	-16.8%	i	-13.7
Cn1ncc(N2CCC(CNC(=O)c3cn4cccnc4n3)C2)cc1=O (centres undefined)	3.5%	49.5%	28.2µM*	-8.9
CNC(=O)c1cc(C2CC2)nc2onc(C3CCN(C(=O)C4CCCCC4)C3)c12 (centres undefined)	/	/	/	-2.0
O=C(NC1CCC(O)CC1)c1ccc(-c2ncc3cnc(-c4ccccc4)cn23)cc1 (centres undefined)	-17.3%[87.6 µM]	?	?	-0.5
COCCn1cnc2ccc(-c3ccsc3)nc2c1=O	9.4%[87.6 µM]	51.2%[87.6 µM]	35.5µM*	3.4
CCCNc1c(NC(=O)c2ccc(OCC)c(OCC)c2)c(=O)oc2ccccc12	/	/	i	/
CC(C)NC(=O)N[C@H]1C[C@H]2C(=O)NC[C@@H](CCC(=O)N3CCN(c4ccccc4)CC3)N2C1	-0.1%	26.2%	?	6.5
Cc1nn(C)c(C)c1-c1ccnc(NCC2CC(=O)N(C3CCCC3)C2)n1 (centres undefined)	2.9%	-7.0%	25.1µM*	1.1
Cc1noc(C)c1CN1CCc2nc(C(=O)Nc3cccc(C(F)(F)F)c3)oc2CC1	-28.4%[87.6 µM]	-12.9%[87.6 µM]	25.1µM*	-2.2
O=C([C@@H]1CCCN1Cc1cc(=O)c2cc(F)ccc2[nH]1)N1CCCCC1	3.6%	-7.5%	28.2µM*	8.7
COC(=O)[C@@H]1Cc2c([nH]c3ccccc23)[C@H]2C[C@@H](NCCNC(C)=O)C[C@@H](c3ccccc3F)N21	3.7%	24.5%	?	-12.2
COc1cccc(N2C(=O)NC(=NC3CCCCC3)C23CCCN(Cc2ccccc2)C3)c1 (centres undefined)	-16.8%	?	i	-9.0
O=C(NC1CC1)c1ccc2nnc(C3CC3)n2c1	1.3%[87.6 µM]	33.0%[87.6 µM]	100µM*	-14.5
CCCCn1c(=O)c(C(=O)NCCc2ccccc2)nc2cccnc21	-3.5%	-24.2%	/	4.8
CCN(CC)c1cc(CCC(=O)NCCCN2CCOCC2)ccn1	-5.0%	-5.6%	25.1µM*	-7.1
SMILES	HEK293 viab	SNCA expr inhib	KDM5B inh	IP6K1 inh
CC(=O)NCCNc1cc(C)c2ccc(Cl)cc2n1	-4.0%	2.6%	25.1µM*	55.9
O=C(O)CCC(=O)N[C@H]1CCN2C(=O)c3cc(-c4ccccc4)ccc3NC(=O)[C@H]12	-0.2%[87.6 µM]	4.1%[87.6 µM]	i	-8.0
CCOC(=O)N1CCN(C(=O)Cn2c(=O)[nH]c3ccccc3c2=O)CC1	/	/	i	/
N#Cc1ccccc1COC(=O)C1(c2ccccc2)CC1	/	/	i	/
COc1cccc(NC(=O)Cc2c[nH]c3ncc(-c4cccnc4OC)cc23)c1	?	-14.0%[87.6 µM]	?	-12.1
COc1ccc(S(=O)(=O)N(CC(=O)NCCN2CCOCC2)c2ccc(F)cc2)cc1	/	/	i	/
COc1cccc(-c2cc(-c3ccccc3)nc3c(C)noc23)c1	18.8%[87.6 µM]	-9.5%[87.6 µM]	31.6µM*	-5.9
CSCC(=O)Nc1nn(-c2ccc(F)cc2)c2cccc(N3CCOCC3)c12	?	68.9%	25.1µM*	34.6
O=C(Nc1cccc(-c2nc3ccccc3o2)c1)c1ccc([N+](=O)[O-])cc1	/	/	i	/
COc1cccc(C(=O)NC2CCN(Cc3cccc(-c4cccc(C)c4)c3)CC2)c1	-15.4%	-12.0%	/	-6.3
COc1ccccc1CNC(=O)C[C@@H]1c2nc(-c3cccnc3)sc2C[C@@H]2[C@](C)(CO)[C@H](O)CC[C@]21C	-0.5%	-18.9%	25.1µM*	-1.8
CN(C)C[C@@H]1CN(c2ncccn2)C[C@H]1NS(=O)(=O)c1cc(F)ccc1F	2.3%	0.0%	?	2.1
COc1cccc(-c2nc3cnccn3c2NCCC(=O)Nc2ccc(F)cc2C)c1	?	12.5%	28.2µM*	18.5
Cn1cccc1C(=O)N1CCCC(c2nnnn2C)C1 (centres undefined)	-3.3%	-2.9%	?	-6.1
Cc1cn2nc(C(=O)Nc3ccc4c(c3)OCCO4)cc2c(N2CCCC2)n1	-12.8%	1.5%	25.1µM*	7.8
O=C(NCc1nnc2ccc(-c3ccc(Cl)cc3)nn12)c1ccc(F)c(F)c1	-17.4%	-19.4%	31.6µM*	12.9
O=c1oc2ccc(Cl)cc2cc1-c1csc(Nc2ccc(F)cc2)n1	/	/	i	/
COc1ccccc1-c1cc(C(=O)NCc2ccc(C(F)(F)F)cc2)c2cnn(C)c2n1	/	/	/	-0.4
CCNC(=O)c1ccc2c(c1)C1(CCCN(C)C1)CN2C (centres undefined)	0.3%[87.6 µM]	-26.8%[87.6 µM]	31.6µM*	-9.7
Cc1ccc(/C(O)=C2\C(=O)C(=O)N(CCCO)C2c2ccc(Cl)cc2)cc1 (centres undefined)	/	/	i	/
CCC(O)c1cc2n(n1)CCN(C(=O)CCc1cn3ccccc3n1)C2 (centres undefined)	5.5%	3.5%	11.2µM*	9.9
COc1cccc([S+](=O)([O-])N2CCC3(C2)N=C(c2cccnc2)C(=O)N3)c1 (centres undefined)	1.9%	-7.9%	28.2µM*	-8.7
CC(C)(C)c1nc(C(=O)NCc2cccnc2)n2ccncc12	-1.1%	2.5%	100µM*	-7.0
COCCn1ccc2c(C3=CCOCC3)nc(-c3cccc(C(N)=O)c3)cc21	?	20.0%[87.6 µM]	31.6µM*	14.7
CC(=O)NCC(=O)NC1CC(C)(C)Cc2nc(N(C)Cc3ccccc3)ncc21 (centres undefined)	4.9%	-11.6%	31.6µM*	30.2
CS(=O)(=O)Nc1cc(-c2noc([C@@H]3CCCN3Cc3ccccc3)n2)ccn1	3.4%[87.6 µM]	-15.9%[87.6 µM]	?	-10.4
Fc1ccc(-n2cc(CCCCN3CCC4(CC3)OCc3ccccc34)c3ccccc32)cc1	18.9µM*	/	/	20.7
CCn1ccc(C(=O)N2c3ccccc3CC2c2nc(C(C)C)no2)n1 (centres undefined)	-16.5%	186.6%	25.1µM*	17.8
CNc1nc2c(c(C(=O)N3CCCC3)n1)CN(C(=O)Cn1nccc1C)CC2	-3.5%	5.5%	22.4µM*	-2.3

Source: PubChem
